Several values for one entry are separate records, joined by “and”; a condition that tells them apart may be missing. Equal values may be shown once. Over roughly 5,300 compounds, “PER2::LUC luminescence relative to vehicle control” has its median near 0.96; the highest 2% begin near 1.3. The list comes from a sample in which the highest values are over-represented; it also holds similar structures and randomly drawn compounds.
Tested on: mPer2Luc MEF
Assay: PER2::LUC luminescence relative to vehicle control (fold of vehicle); higher = higher PER2::LUC reporter signal
Conditions: 10 µM
In short: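 Each value gives PER2::LUC luminescence as fold of vehicle control, measured with the ONE-Glo luciferase assay system in mouse embryonic fibroblasts carrying the mPer2Luc reporter. Cells grown in DMEM with 10% FBS at 37 °C and 5% CO2 were seeded at ~3000 per well in 384-well plates. Library compounds were added at 10 μM 48 h later, and readings were taken 24 h and 30 h after treatment.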

| SMILES | PER2::LUC luminescence (time after treatment 24 h) | PER2::LUC luminescence (time after treatment 30 h) |
| --- | --- | --- |
| COc1cccc2oc(-c3ccccc3)cc(=O)c12 | 1.41 | 1.43 |
| O=C(Nc1ccccc1)C12C=C1C(=NO)c1ccccc1O2 (stereo not drawn) | 1.08 | 0.974 |
| CC(Cc1ccccc1)Nc1ncnc2c1ncn2C1OC(CO)C(O)C1O (single isomer, unassigned; (-)) | 0.925 | 0.965 |
| O=C(Nc1nc2ccccc2n1CCN1CCOCC1)c1cccc([N+](=O)[O-])c1 | 1.36 | 1.18 |
| C/C1=C\CC(C)(C)/C=C/C(=O)/C(C)=C/CC1 | 1.08 | 1.06 |
| CC(C)c1cc2c(cc1S(=O)(=O)O)[C@@]1(C)CCC[C@@](C)(C(=O)O)[C@@H]1CC2 | 1.03 | 1 |
| Nc1ccc(CCNc2ncnc3c2ncn3C2OC(CO)C(O)C2O)cc1 (stereo not drawn) | 0.951 | 0.857 |
| CC(C)CCNC(=O)c1ccc2c(c1)nc(Nc1n[nH]c3ccc(-c4ccccc4OC(F)(F)F)cc13)n2C1CCC(O)CC1 (stereo not drawn) | 0.526 | 0.553 |
| CCC[C@@H]1C[C@@H](C(=O)N[C@@H]([C@H]2O[C@H](SC)[C@H](OP(=O)(O)O)[C@@H](O)[C@H]2O)[C@H](C)Cl)N(C)C1 | 1.07 | 1.01 |
| CCN(CC)CCOc1ccc(C(=C(Cl)c2ccccc2)c2ccccc2)cc1 | 0.934 and 0.704 | 1.73 and 0.773 |
| O=C1Nc2cc(Br)ccc2/C1=C1/Nc2ccccc2/C1=N\O | 0.773 | 1.09 |
| O=c1c(O)c(-c2ccc(O)cc2O)oc2cc(O)cc(O)c12 | 0.955 | 0.963 |
| O=C(O)c1cc(=O)c2ccccc2o1 | 0.998 and 1.05 | 0.946 and 1.14 |
| CC(C)(C)c1ccc(-c2nc3ccccc3[nH]2)cc1 | 0.03 | 0.034 |
| COCCOC(=O)C1=C(C)NC(C)=C(C(=O)OC(C)C)C1c1cccc([N+](=O)[O-])c1 (stereo not drawn) | 1.13 | 1.17 |
| CC(C)(C)c1nc2c3cc[nH]c(=O)c3c3cc(F)ccc3c2[nH]1 | 0.802 | 0.906 |
| C/C1=C/CCC(C)(O)/C=C\C(C(C)C)C(OC(=O)c2ccc(O)cc2)C1 (stereo not drawn) | 1.06 | 1.07 |
| CCOC(=O)C1=C(C)NC(C)=C(C(=O)OC)C1c1cccc([N+](=O)[O-])c1 (stereo not drawn) | 1.06 and 0.626 | 1.37 and 0.715 |
| COc1cc([C@@H]2CC(=O)c3c(O)cc(O)cc3O2)ccc1O | 0.985 | 0.942 |
| CCCNC(C)(C)COC(=O)c1ccccc1 | 0.894 | 0.968 |
| CC(=O)OC[C@@]1(O)C[C@@]23CC[C@@H]4c5ccoc5C=C[C@@]4(C)[C@@H]2CC[C@@H]1C3 | 1.02 | 0.958 |
| COc1ccc(CNC(=O)c2sc3nc(C)cc(C)c3c2N)cc1 | 0.953 | 0.979 |
| CCCCCCCCCCC1=C(C)C(=O)C(OC)=C(OC)C1=O | 1.02 | 0.992 |
| COc1cc(-c2oc3cc(O)ccc3c(=O)c2O)ccc1O | 1.13 | 1.2 |

| SMILES | PER2::LUC luminescence (time after treatment 24 h) | PER2::LUC luminescence (time after treatment 30 h) |
| --- | --- | --- |
| c1ccc2[nH]ncc2c1 | 0.963 | 0.985 |
| CC(Cc1ccccc1)(NC(=O)CN)c1ccccc1 (racemic) | 0.964 | 1.04 |
| NC(=O)c1cccc(NC(=O)/C=C/c2c[nH]c3ccccc23)c1 | 1.08 | 1.06 |
| C=CC(C1=CC(=O)C(OC)=CC1=O)c1ccc(OC)cc1 (stereo not drawn) | 1.16 | 1.02 |
| CNc1ncnc2c1ncn2[C@H]1C[C@H](O)[C@@H](CO)O1 | 1.04 | 0.963 |
| O=C(OOC(=O)c1ccccc1)c1ccccc1 | 1.2 | 0.843 |
| CC(CC(=O)O)C(N)C(=O)O (racemic) | 0.979 | 0.922 |
| COc1ccc(/C=C/C(=O)c2ccc(O)cc2O)cc1 | 1.51 | 1.56 |
| COc1ccc(-c2cc(=O)c3c(OC)c(OC)c(OC)cc3o2)cc1OC | 0.736 | 0.843 |
| CC(C)(O)c1ccc2c(c1)ncn2-c1cccc(-c2ccccc2C#N)c1 | 0.829 | 0.89 |
| NCC(O)COc1cccc2ccccc12 (stereo not drawn) | 0.637 | 0.588 |
| OC[C@H]1O[C@@H](O[C@@H]2[C@@H](CO)OC(O)(CO)[C@H]2O)[C@H](O)[C@@H](O)[C@H]1O (mixture of isomers) | 1.12 | 1.37 |
| NC(=O)[C@@H]1CC[C@H](c2ccc(OCc3ccccc3F)cc2)N1 | 0.937 | 1.12 |
| Nc1ccc(-c2ccc3ccccc3n2)cc1 | 1.74 | 1.29 |
| C=CC[C@@H]1[C@H](O)CC[C@@]2(C)[C@H]1CC[C@@H]1[C@@H]2CC[C@]2(C)[C@@H]([C@H](C)CCCC(C)C)CC[C@@H]12 | 0.994 | 0.987 |
| CC(C)c1ccc2oc3nc(N)c(C(=O)O)cc3c(=O)c2c1 | 1.07 | 1.49 |
| Cc1oncc1C(=O)Nc1ccc(C(F)(F)F)cc1 | 1.35 | 1.82 |
| Cc1ccc(O)cc1Nc1ccnc(Nc2cccc(C(N)=O)c2)n1 | 1.05 | 1.02 |
| CCCCN(CCCC)S(=O)(=O)c1ccc(C(=O)O)cc1 | 0.899 | 1.04 |
| Cn1c([N+](=O)[O-])cnc1COC(N)=O | 1.15 | 1.27 |
| O=c1ccc2cccc(O)c2[nH]1 | 1.06 | 0.957 |
| CC(C(=O)O)c1ccc2c(c1)CC(=O)c1ccccc1S2 (stereo not drawn) | 1.05 | 1.08 |
| CC1(C)CCC(C)(C)c2cc(C(=O)Nc3ccc(C(=O)O)cc3)ccc21 | 1.64 | 1.67 |
| CN1CCCN=C1/C=C/c1cccs1 | 1.2 and 1.03 | 0.92 and 1.16 |

| SMILES | PER2::LUC luminescence (time after treatment 24 h) | PER2::LUC luminescence (time after treatment 30 h) |
| --- | --- | --- |
| COCc1c(C(C)C)nc(C(C)C)c(/C=C/[C@@H](O)C[C@@H](O)CC(=O)O)c1-c1ccc(F)cc1 | 0.305 | 0.274 |
| CCCCC(CC)COC(=O)c1ccccc1O (stereo not drawn) | 1.07 | 1.63 |
| N=C(N)SCc1ccc(CSC(=N)N)s1 | 1.01 and 0.976 | 1.01 and 0.977 |
| CC(C)[C@H](NC(=O)CCCCCN1C(=O)C=CC1=O)C(=O)N[C@@H](CCCNC(N)=O)C(=O)Nc1ccc(COC(=O)Oc2ccc([N+](=O)[O-])cc2)cc1 | 0.958 | 1.07 |
| O=c1cc(-c2ccccc2)oc2cc(O)cc(O)c12 | 1.55 and 1.53 | 2.06 and 1.73 |
| CCN(CC)C(=O)C(c1ccccc1)N1CCN(c2ccc(NC(=O)c3ccccc3-c3cccnc3)cc2F)CC1 (stereo not drawn) | 0.968 | 1.09 |
| O=C(Nc1ncc([N+](=O)[O-])s1)c1ccc([N+](=O)[O-])c(Cl)c1 | 0.928 | 1.22 |
| COc1ccc([C@@H]2CC(=O)c3c(O)cc(OC4O[C@H](CO[C@H]5O[C@@H](C)[C@@H](O)[C@@H](O)[C@H]5O)[C@H](O)[C@H](O)[C@H]4O)cc3O2)cc1O (stereo partly drawn) | 1.02 | 1.03 |
| COc1ccc2oc(-c3ccccc3OC)cc(=O)c2c1 | 1.38 | 1.61 |
| O=c1ncccn1[C@@H]1O[C@H](CO)[C@@H](O)[C@H]1O | 0.999 | 1.07 |
| Cc1nc2ccccc2n1Cc1ccc(Cl)cc1 | 0.361 | 0.307 |
| CC(C)(Cc1nc(-c2ccc(O)cn2)no1)C(=O)NC1=C(C(=O)O)CCCC1 | 1.02 | 1.08 |
| COc1ccc(SC(=O)N[C@@H](CCC(=O)O)C(=O)O)cc1 | 0.852 | 0.909 |
| CC(C)(O)c1ccccc1Cc1ccccc1 | 0.709 | 1.18 |
| CCOC(=O)c1cc(OC)c(OC)cc1NC(=O)c1cc(OC)c(OC)c(OC)c1 | 1.08 | 1.16 |
| COc1cccc(/C=N/N(C(=O)C(F)(F)F)c2ccc(C)cc2C)c1 | 0.818 | 0.768 |
| CC1(C)S[C@@H]2[C@H](NC(=O)[C@H](N)c3ccccc3)C(=O)N2[C@H]1C(=O)O | 1.04 and 0.885 | 0.911 and 0.808 |
| COc1cc(C(=O)O[C@H]2C[C@@H]3CC[C@]2(C)C3(C)C)ccc1O | 1.15 | 1.19 |
| O=c1cc(-c2ccc(O)c(O)c2)oc2cc(O)cc(O)c12 | 1.01 | 1.1 |
| CCCCN(CCCC)C(=O)CN1C[C@H](c2ccc3c(c2)OCO3)[C@@H](C(=O)O)[C@@H]1c1ccc(OC)cc1 | 2.23 | 2.08 |
| O=C(/C=C/c1ccccc1)c1ccc(O[C@@H]2O[C@H](CO)[C@@H](O)[C@H](O)[C@H]2O)cc1O | 1.21 | 1.27 |
| NC1(C(=O)O)C[C@@H](C(=O)O)[C@H](C(=O)O)C1 (racemic) | 0.98 | 0.892 |
| O=c1cc(-c2ccccc2)oc2cc(O)ccc12 | 1.48 | 1.84 |
| COc1ccccc1O | 0.97 | 0.878 |

| SMILES | PER2::LUC luminescence (time after treatment 24 h) | PER2::LUC luminescence (time after treatment 30 h) |
| --- | --- | --- |
| Cc1onc(-c2ccccc2)c1C(=O)N1CCN(c2ccc([N+](=O)[O-])cc2Cl)CC1 | 0.896 | 1.04 |
| COc1ccccc1C(=O)Nc1cccc(NC(=O)c2cccc(C)c2)c1 | 0.917 | 0.985 |
| O=c1ccn([C@@H]2O[C@H](CO)[C@@H](O)[C@H]2O)c(=O)[nH]1 | 0.979 | 1.03 |
| COc1ccccc1-c1nc(-c2ccccn2)no1 | 0.948 | 0.943 |
| O=C(/C=C/c1ccc(O)c(O)c1)OCCc1ccccc1 | 0.173 | 0.361 |
| FC(F)(F)c1ccccc1-n1ccnc1 | 0.975 | 0.907 |
| C[C@H](CCC(=O)NCCC[N+](C)(C)CCCS(=O)(=O)[O-])[C@H]1CC[C@H]2[C@@H]3[C@H](O)C[C@@H]4C[C@H](O)CC[C@]4(C)[C@H]3C[C@H](O)[C@]12C | 1.06 | 0.883 |
| CCCC[C@@H](C)/C=C(C)/C=C(\C)C(=O)NC1=C[C@@](O)(/C=C/C=C/C=C/C(=O)NC2=C(O)CCC2=O)[C@@H]2O[C@@H]2C1=O | 0.951 | 0.934 |
| CC1=C(/C=C/C(C)=C/C=C/C(C)=C/C=C/C=C(C)/C=C/C=C(C)/C=C/C(=O)[C@]2(C)C[C@@H](O)CC2(C)C)C(C)(C)C[C@H](O)C1 | 0.964 | 0.922 |
| O=c1c(O)c(-c2ccc(O)c(O)c2)oc2cc(O)cc(O)c12 | 0.939 and 0.842 | 0.934 and 1 |
| CSc1ccc(OCc2ncc([N+](=O)[O-])n2C)cc1 | 1.41 | 1.31 |
| COc1cccc(C(=O)NCCN2CCN(c3ccc(Cl)cc3)CC2)c1 | 0.833 | 0.96 |
| CO[C@@H]1[C@@H](O[C@@H]2O[C@H](C)[C@@H](O[C@H]3C[C@@](C)(O)[C@@H](OC(=O)CC(C)C)[C@H](C)O3)[C@H](N(C)C)[C@H]2O)[C@@H](CC=O)C[C@@H](C)[C@@H](O)/C=C/C=C/C[C@@H](C)OC(=O)C[C@H]1O | 0.929 | 1.07 |
| O[C@H]1CCN2Cc3ccccc3N=C12 | 0.987 | 0.932 |
| CN1C(=O)N[C@H](Cc2c[nH]c3c(Cl)cccc23)C1=O | 0.87 | 0.819 |
| CC(C)(C)c1ccc(/C=C/C(=O)Nc2ccc3c(c2)OCCO3)cc1 | 0.942 | 1.11 |
| N=C(NC(=O)c1nc(Cl)c(N)nc1N)Nc1ccccc1 | 1.32 | 1.39 |
| COc1ccc(-c2coc3cc(O)ccc3c2=O)cc1 | 1.77 | 1.97 |
| Cc1cc(=O)oc2cc(O)ccc12 | 1.01 and 1.08 and 0.784 | 0.94 and 0.807 and 0.997 |
| CC(C)c1onc(-c2c(Cl)cccc2Cl)c1COc1ccc(/C=C/c2cccc(C(=O)O)c2)c(Cl)c1 | 1.86 | 2.03 |
| O=C(Nc1ncc([N+](=O)[O-])s1)c1ccccc1O | 1.45 | 1.73 |
| O=C(O)/C=C/c1ccc(O)c(O)c1 | 0.886 | 0.894 |

Reference: the supplement of paper PMC9334596
